# Screening data deposited in PubChem BioAssay by several laboratories.
# RecA intein inh: inhibitors of M. tuberculosis RecA intein splicing; P9WHJ3; cell-free RecA intein splicing, fluorescence; inhibition, % (no concentration beside the values); 290,000 tested, 0.75% active; AID 2221; in the data active = inhibition above about 30%;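 also: 0% = vehicle wells and 100% = reference inhibitor control wells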
# Target sequence (P9WHJ3 whole entry, looked up): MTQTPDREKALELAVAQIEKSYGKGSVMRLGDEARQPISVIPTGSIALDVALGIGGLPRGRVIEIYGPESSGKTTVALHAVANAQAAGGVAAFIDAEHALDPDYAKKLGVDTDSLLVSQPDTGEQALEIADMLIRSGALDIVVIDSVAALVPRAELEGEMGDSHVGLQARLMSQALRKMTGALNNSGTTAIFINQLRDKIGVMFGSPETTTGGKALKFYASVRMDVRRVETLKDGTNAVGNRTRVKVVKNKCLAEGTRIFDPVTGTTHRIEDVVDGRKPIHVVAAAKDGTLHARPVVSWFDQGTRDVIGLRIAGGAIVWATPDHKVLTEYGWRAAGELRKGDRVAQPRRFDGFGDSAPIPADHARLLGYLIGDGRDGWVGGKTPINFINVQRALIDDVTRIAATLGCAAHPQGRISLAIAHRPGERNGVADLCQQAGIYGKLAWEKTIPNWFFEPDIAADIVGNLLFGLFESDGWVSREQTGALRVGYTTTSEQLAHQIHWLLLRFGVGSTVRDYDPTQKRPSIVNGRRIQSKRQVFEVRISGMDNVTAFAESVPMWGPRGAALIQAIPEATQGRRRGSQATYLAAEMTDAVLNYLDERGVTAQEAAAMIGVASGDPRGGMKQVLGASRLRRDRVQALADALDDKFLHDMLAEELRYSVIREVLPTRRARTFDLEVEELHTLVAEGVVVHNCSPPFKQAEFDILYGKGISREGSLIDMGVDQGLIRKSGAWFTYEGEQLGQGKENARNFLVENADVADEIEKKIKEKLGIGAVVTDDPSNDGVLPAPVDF
# SSB-PriA inh: K. pneumoniae PriA-SSBct interaction inhibition; AlphaScreen SSBct-PriA binding, biotinylated peptide; inhibition, % at 33 µM; 430,000 tested, 0.6% active; in the data active = inhibition mostly above about 37%, no sharp cut-off; inactive = mostly below about 20%;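 also: plate controls were negative control peptide for no effect and reference peptide for full effect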
# PfHsp40 yeast: rescue of PfHsp40-mediated yeast toxicity | 340,000 tested, 0.68% active | S. cerevisiae expressing PfHsp40, growth rescue, ATP luminescence | growth rescue, % at 12.5 µM; in the data active = growth rescue above about 28%, passing the limit was not always enough;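 also: yeast W303a lacking pdr1 and pdr3 grown in galactose medium; growth measured after three days at 30 °C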
# PrPC TRFRET: reduces human prion protein on the cell surface | P04156 | cell surface PrPC, TR-FRET read-out | inhibition, % at 13.8 µM | 370,000 tested, 0.43% active | AID 720596; in the data active = inhibition above about 24%; also: 0% = median of the test wells and 100% = reference compound wells
# BJeLR lethal: kills HRASV12-expressing BJeLR cells. 300,000 tested, 0.17% active. BJeLR (HRASV12) viability, CellTiter-Glo ATP luminescence, 48 h. inhibition, % (no concentration beside the values). AID 1554; in the data active = inhibition above about 50%
# PrP 5UTR inh: inhibition of PrP 5' UTR reporter expression. 340,000 tested, 0.35% active. cell-based PrP 5' UTR mRNA reporter, plate reader. AID 488862. inhibition, % (concentration not given with the values); in the data active = inhibition above about 52%; also: 0 = median of the neutral control wells
# An asterisk follows results filed as active; i = inactive; x = no result given; ! = a repeat was not active. Sampled rows, rich in hits. Any-hit rate of the full collection: about 1.9%.
SMILES,RecA intein inh,SSB-PriA inh,PfHsp40 yeast,PrPC TRFRET,BJeLR lethal,PrP 5UTR inh
Cc1ccc(C2C(C#N)=C(N)Oc3n[nH]c(-c4ccccc4)c32)o1 (stereo not drawn),87.5*,8.6,-1.6,10.6,-1.1,-6.3
CC[C@H](C)[C@@H]1OC(=O)[C@H](C(C)C)N(C)C(=O)[C@H](C(C)C)NC(=O)[C@@H](C)[C@@H](CCCC#CBr)OC(=O)[C@H](C(C)C)N(C)C(=O)C2CCCN2C1=O (stereo partly drawn),x,x,x,5.8,x,x
CCOC(=O)c1c(SCC(=O)NCc2ccccc2Cl)nc(=O)[nH]c1C,x,-16.0,x,x,x,x
CCOc1ccc(N(C(C)C(=O)N2CCCC2)S(C)(=O)=O)cc1 (stereo not drawn),-1.6,3.9,-1.4,-7.7,4.2,-17.6
O=c1c2ccccc2[nH]c2ccc(I)cc12,x,-5.0,x,x,x,x
O=C1c2ccccc2-c2onc3c(N4CCN(CCO)CC4)cc(N4CCN(C(=O)c5ccco5)CC4)c1c23,2.3,80.3*,-2.2,-69.0,15.1,3.8
COc1ccccc1C=NNC(=O)c1c(C)nc2ccc(Cl)cn12,x,-2.5,x,x,x,x
Cc1cc(SCCC(=O)O)nc2ccccc12,-4.5,1.1,-0.7,8.4,4.0,-3.6
COc1ccc2nc(-c3ccc(OC)c(NC(=O)c4ccc5ccccc5c4)c3)cn2n1,x,-3.0,x,x,x,x
C=C1CCC(O)C2(C)CCC3C(C)C(=O)OC3C12O (stereo not drawn),2.8,-8.7,-0.5,3.0,-0.2,-14.8
Cc1cc(C(=O)NN=Cc2cccc(OC(=O)c3ccco3)c2)n[nH]1,x,-4.6,x,x,x,x
Nc1c(C(=O)c2ccccn2)sc2nc(-c3ccccc3)ccc12,x,-8.0,x,x,x,x
CC(C)(C)c1ccc(/C=N/OCC(=O)NCc2ccc(F)cc2)cc1,1.5,x,73.6*,13.1,-0.2,-6.1
CCOc1ccc2nc(N(CCN(C)C)C(=O)c3cc4ccccc4cc3OC)sc2c1,7.1,44.0*!,1.1,x,-8.1,-13.8
CCOc1ccccc1Nc1nnc(Cc2ccccc2Cl)c(=O)[nH]1,30.9*,-7.6,0.7,1.5,9.6,-4.6
CCC(C)(C)c1ccc(OCCCC[n+]2cccc(C)c2C)c(C(C)(C)CC)c1,17.9,-3.4,44.9*,17.1,57.2*,-3.2
CNS(=O)(=O)c1cccc(C(=O)Nc2cccc(Cl)c2)c1,0.3,-9.7,0.1,4.5,2.2,-29.1
COc1cc(OC)cc(C(=O)N2CC(=O)Nc3ccc(Cl)cc3[C@@H]2c2ccc(F)cc2)c1,x,-14.0,x,x,x,x
COc1ccc(Br)c(C(=O)OCC(=O)N2CCC(Cc3ccccc3)CC2)c1,x,-23.3,27.4*,1.5,x,5.4
CC(C)c1nc(SCC(=O)O)c2c(=O)n(C)c(=O)n(C)c2n1,x,-4.0,x,x,x,x
O=C(NCCn1ccnc1-c1ncccn1)C1(c2ccccc2)CCOCC1,x,40.0*,x,x,x,x
COc1ccc2[nH]cc(S(=O)(=O)c3ccc(F)cc3)c(=O)c2c1,-1.3,104.2*,-0.9,5.3,-3.9,-42.9
O=C(/C=C/c1cccc(Cl)c1)c1ccc([N+](=O)[O-])o1,0.9,-3.4,-6.1,0.3,107.4*,-27.2
Clc1ccc(-c2noc(-c3ccc(CSc4ccccc4)o3)n2)cc1,x,81.0*,x,x,x,x
COc1ccc(/C=N/Nc2nc3ccccc3[nH]2)cc1OC,-2.6,x,75.1*,3.3,-9.9,-25.4
SMILES,RecA intein inh,SSB-PriA inh,PfHsp40 yeast,PrPC TRFRET,BJeLR lethal,PrP 5UTR inh
O=C(NCCCS(=O)(=O)N1CCN(c2ncccn2)CC1)c1ccc(S(=O)(=O)N2CCOCC2)cc1,x,-19.0,x,x,x,x
CCc1cc[n+](C2=C([O-])c3ccccc3C(=O)C2=NS(=O)(=O)c2cccs2)cc1,x,12.6,x,x,x,x
O=S1(=O)CC(N2CCCC2)CN1C1CCCCC1 (stereo not drawn),x,x,x,-6.2,x,x
O=C1c2ccccc2-c2nnc(-c3ccc(O)cc3)cc21,48.7*,-1.8,0.4,-6.8,-4.1,-92.2
O=C(N/N=C/c1ccc([N+](=O)[O-])o1)c1cc2ccccc2o1,4.3,i,0.4,-6.5,67.6*,1.9
O=C(NC1CCSc2ccccc21)c1cc([N+](=O)[O-])ccc1N1CCOCC1 (stereo not drawn),1.6,13.3,35.8*,-15.8,-6.0,-3.0
Oc1ccc(/C(Cc2ccc3ccccc3n2)=N\Nc2ccccc2)c(O)c1,47.3*,x,0.9,18.6,2.6,-42.7
CCn1ccnc1CNCc1cn(-c2cc(C)ccc2C)nc1-c1ccccc1,0.0,87.4*,1.2,1.1,-0.4,-2.2
Cc1nn(C)c(C)c1C1C(C#N)=C(N)Oc2n[nH]c(C)c21 (stereo not drawn),43.5*,-2.6,0.5,3.8,7.8,-24.3
COC(=O)c1[nH]c2c(c1C)C(=O)CC(c1cccs1)C2 (stereo not drawn),1.1,5.0,-0.8,12.7,50.8*,17.9
O=C(O)c1ccccc1NS(=O)(=O)c1cccc(-n2sc3ccccc3c2=O)c1,3.1,12.6,406.7*,-3.1,-4.7,-15.1
Cc1ccc(C(=O)Cn2nnc(-c3cccs3)n2)cc1,-1.6,-0.8,0.1,-1.7,-5.3,-60.5
Brc1ccc(OCc2nc(-c3ccccn3)n[nH]2)cc1,-3.0,86.4*,0.0,-2.9,1.6,-31.1
